Luciferase inh – blocks purified firefly luciferase enzyme activity. purified P. pyralis luciferase, luminescence, biochemical. Potency, µM (doses to about 115 µM), most hits filed as inhibitors. hit rate 2.5% among 76,000. AID 1347043; note: nearly all actives have a fitted effect of over 65% in size
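Luminescence read by CCD imaging after purified firefly luciferase (10nM final) was added to substrate buffer holding 10uM D-luciferin and 10uM ATP, pH 7.5, pre-dosed with compound.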
NPR1 antag – human Npr1 receptor antagonism. P16066. HEK293 hNpr1 GloSensor cGMP, ANP-stimulated luminescence. Potency, µM (titrated, usually from 46.3 µM), hits mostly inhibitors. hit rate 1.6% among 76,000. AID 1347048; calls by dose curve; note: nearly all actives have a fitted effect of over 60% in size
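HEK293 cells stably expressing human Npr1 and cGMP GloSensor pGS-40F, loaded 2 h with 2% GloSensor reagent, given compound 30 min at room temperature. Luminescence read before and 20 min after 0.1 nM hNppA.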
GPT2 inh – inhibitors of human GPT2 alanine aminotransferase. Q8TD30. Recombinant GPT2, coupled pyruvate oxidase/HRP Amplex Red fluorescence. Potency, µM (top dose mostly 57.7 µM), usual class: inhibitors. hit rate 0.25% among 100,000; note: nearly all actives have a fitted effect of over 60% in size
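Inhibition is scored from Amplex Red fluorescence generated when pyruvate oxidase and HRP act on pyruvate released by GPT2. Reactions contain 10ng/uL enzyme, 250uM a-KG and 2mM L-alanine and run 30 min at room temperature.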
HEK cytotox – kills HEK 293 cells; HEK 293 viability, ATP luminescence (CellTiter-Glo), 48-72 h; Potency, µM (highest dose often 115 µM), usual class: inhibitors; hit rate 6.6% among 94,000; AID 1345083; note: nearly all actives have a fitted effect of over 60% in size
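HEK 293 seeded at 250 cells/well receive compound via pintool. After 48 or 72 hr at 37 degree Celsius, 5% CO2 and 95% humidity, CellTiter-Glo is dispensed and luminescence read following 10 min at room temperature.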
NIH3T3 tox – cytotoxic compounds in NIH 3T3 cells; NIH 3T3 viability, CellTiter-Glo ATP luminescence, 48-72 h; Potency, µM (top dose mostly 96.7 µM), hits mostly inhibitors; hit rate 4.3% among 94,000; AID 1345082; note: nearly all actives have a fitted effect of over 55% in size
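NIH 3T3 cells at 400 cells/well received 23 nL of compound by pintool and were incubated 48 or 72 h at 37 °C. Viability was read as ATP-coupled CellTiter-Glo luminescence.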
Each line names hits and unclear results; the compound was inactive in the other large screens; ! = not active in a repeat. Rows were chosen to be rich in hits. Some 10% of all compounds tested hit in one or more screens of this group. Unless noted, calls come from the whole dose curve; as a rule, active = well fitted curve in the direction sought with a large enough effect; inconclusive = small, poorly fitted or top-dose-only effect, or another doubt; inactive = no such curve, though single readings can be large; an effect the other way counts as inactive or inconclusive.

CN1CCN(c2cc(=O)c3ccnc(-c4cccc(F)c4)c3o2)CC1	NIH3T3 tox 35.5µM
COc1cccc(-c2ccc(CN3CCCC(NC(=O)Cc4cccc(Cl)c4)C3)cc2)c1 (stereo not given)	HEK cytotox inconclusive, NIH3T3 tox inconclusive (no result: Luciferase inh, NPR1 antag)
COc1ccc(C[C@H](NC(=O)C2=C[C@@H](NC(=O)c3ccccc3Br)[C@@H](O)[C@H](O)C2)C(N)=O)cc1	none
Cc1cccc(C2CN(C)CCc3c2cc(O)c(O)c3Cl)c1 (stereo not given)	GPT2 inh 7.1µM (no result: Luciferase inh, NPR1 antag, HEK cytotox, NIH3T3 tox)
Fc1ccccc1CN1CCOC[C@H]1c1ncc(-c2ccc(Cl)s2)[nH]1	NPR1 antag inconclusive, HEK cytotox inconclusive, NIH3T3 tox 89µM
c1cncc(CN2CCNc3cc(-c4cn[nH]c4)ncc3C2)c1	Luciferase inh inconclusive, HEK cytotox inconclusive
COc1ccc(-c2cc(N3CCCC(NC(=O)c4ccoc4)C3)n[nH]2)cc1 (stereo not given)	Luciferase inh 22µM, HEK cytotox inconclusive
COc1ccccc1Nc1ccnc(N2CCN([S+](=O)([O-])c3cccs3)CC2)n1	HEK cytotox inconclusive, NIH3T3 tox inconclusive (no result: Luciferase inh, NPR1 antag)
Cc1cc(-c2nccc3c(=O)cc(N(C)C)oc23)ccn1	GPT2 inh inconclusive, NIH3T3 tox inconclusive
CC(C)CC(=O)NC1CCCc2c1[nH]c1ccc(Cl)cc21 (stereo not given)	HEK cytotox inconclusive, NIH3T3 tox 20µM
CCN(CC)Cc1nc(C2(O)CCN(Cc3ccccc3C(F)(F)F)CC2)cs1	HEK cytotox 89µM, NIH3T3 tox inconclusive
NCCc1cccc(CN2CCCC(COc3ccccc3F)C2)c1 (stereo not given)	HEK cytotox inconclusive, NIH3T3 tox 35.5µM
Cc1ccc(NC(=O)C2CN(c3ccnc4ccnn34)C2)cc1	HEK cytotox inconclusive, NIH3T3 tox inconclusive (no result: Luciferase inh, NPR1 antag)
O=C(CCc1ccc(O)cc1)c1c(O)cc(O)cc1O	GPT2 inh 6.85µM! (no result: Luciferase inh, NPR1 antag, HEK cytotox, NIH3T3 tox)
COc1ccc(CC(=O)NC2CCCN(Cc3ccc(-c4cccc(OC)c4)cc3)C2)cc1 (stereo not given)	HEK cytotox 25µM, NIH3T3 tox 35µM (no result: Luciferase inh, NPR1 antag, GPT2 inh)
COc1ccc2[nH]cc(CCNC(=O)C3Cn4cccc4C(=O)N3Cc3cccnc3)c2c1 (stereo not given)	HEK cytotox 89.1µM, NIH3T3 tox inconclusive
O=C(C1CCCN(Cc2cccc(-c3cccs3)c2)C1)N1CCOCC1 (stereo not given)	HEK cytotox inconclusive (no result: Luciferase inh, NPR1 antag)
Cc1ccc(C2NC(=O)N(CC(=O)Nc3cc(F)cc(F)c3)C3=C2C(=O)OC3)cc1 (stereo not given)	HEK cytotox inconclusive, NIH3T3 tox inconclusive
CN1CCOc2c(C(=O)NCCc3cnc[nH]3)cc(-c3ccccc3F)cc21	HEK cytotox 89.1µM, NIH3T3 tox inconclusive
CSc1cccc(NC(=O)Cn2ccn3nc4c(c3c2=O)CCCCC4)c1	HEK cytotox inconclusive
O=C(c1ccccc1F)N1CCC2(CC1)CC(c1cccc(C(F)(F)F)c1)=NO2	HEK cytotox 40µM, NIH3T3 tox inconclusive (no result: Luciferase inh, NPR1 antag, GPT2 inh)
CN(C)CCN(C)[C@@H]1[C@H](O)[C@H](CO)O[C@@H]1CN(Cc1ccc(Cl)cc1)Cc1cccc(Cl)c1	NPR1 antag inconclusive, HEK cytotox inconclusive, NIH3T3 tox 28µM
COc1ccccc1Nc1ccnc(N2CCC(C(=O)NCc3ccc(F)cc3)CC2)n1	HEK cytotox inconclusive, NIH3T3 tox inconclusive (no result: Luciferase inh, NPR1 antag)
Cc1cnc(NC(=O)c2ccc3c(c2)OCCN(Cc2ncccn2)C3)s1	Luciferase inh 40µM, HEK cytotox inconclusive
c1ccc(-c2cnc(Nc3ccncc3)c3c2CCO3)cc1	Luciferase inh 28µM, NPR1 antag 25µM, HEK cytotox 79µM, NIH3T3 tox 45µM
Cc1nn2c(c1-c1ccccc1OCc1ccccc1)N(Cc1cccnc1)CCC2	HEK cytotox 63.1µM, NIH3T3 tox inconclusive
COCC(=O)Nc1ccc(-c2noc([C@@H]3CCCN3Cc3ccc(NC(C)=O)cc3)n2)cn1	none
Cc1noc(-c2cn(C3CCN(C(=O)c4ccc5[nH]ccc5c4)CC3)nn2)n1	none
O=C(c1ccc(F)c(Cl)c1)N1CCN(c2cc(-c3cccs3)[nH]n2)CC1	HEK cytotox inconclusive, NIH3T3 tox inconclusive
O=C1COc2ccc(-c3ccccc3)nc2CN1CCOc1ccccc1	HEK cytotox inconclusive, NIH3T3 tox 45µM
O=C(Cc1c[nH]c2ncc(-c3ccc(Cl)cc3)cc12)NCc1cccnc1	Luciferase inh inconclusive, HEK cytotox 89.1µM, NIH3T3 tox inconclusive
Cc1cccc(CNC(=O)C2CCN(C(=O)c3ncn4c3COC(c3ccc(F)cc3)C4)CC2)c1 (stereo not given)	Luciferase inh 45µM
Cn1ccc2c(C(=O)NCc3cccnc3)nc(-c3ccc([S+](C)(=O)[O-])cc3)cc21	HEK cytotox inconclusive, NIH3T3 tox inconclusive
COc1ccc(NC(=O)c2ccc3c(c2)OCCN(CCC(C)C)C3)cn1	NPR1 antag inconclusive, HEK cytotox inconclusive, NIH3T3 tox inconclusive
O=C(CNC(=O)c1ccc(-c2cccc(C(F)(F)F)c2)cc1)NCCc1ccc(Cl)cc1	none (no result: Luciferase inh, NPR1 antag)
COc1ccc(-c2nnc3ccc(N4CCc5ccccc5C4)nn23)nc1	HEK cytotox 56µM, NIH3T3 tox inconclusive
O=C(Nc1ncc(-c2cccc(F)c2)c2c1OCC2)c1c[nH]c2ccccc12	Luciferase inh inconclusive, HEK cytotox 50µM, NIH3T3 tox 40µM
Cc1ccc([S+](=O)([O-])NC2CCCN(c3ccc4nnc(-c5ccccc5)n4n3)C2)cc1 (stereo not given)	HEK cytotox 25µM, NIH3T3 tox inconclusive (no result: Luciferase inh, NPR1 antag, GPT2 inh)
N#Cc1cccnc1-c1ccc(C(=O)N2CCC(NC(=O)Nc3ccccc3)CC2)cc1	HEK cytotox inconclusive, NIH3T3 tox inconclusive (no result: Luciferase inh, NPR1 antag)
COc1cccc(CN2Cc3nc(-c4cn[nH]c4)ccc3OCC2=O)c1	HEK cytotox inconclusive, NIH3T3 tox 35µM
COc1ccc(C(CC(=O)NCc2ccccc2)c2c[nH]c3ccccc23)cc1OC (stereo not given)	GPT2 inh inconclusive
COC(=O)NC1CCCN(Cc2ccc(-c3cccc(OC)c3)cc2)C1 (stereo not given)	HEK cytotox 45µM, NIH3T3 tox inconclusive (no result: Luciferase inh, NPR1 antag)
O=C(Nc1ccccc1)N1CCCC(c2nc(C3CCOCC3)no2)C1 (stereo not given)	none
Cc1cc(-c2cnc(Nc3ccc(F)cc3)c3c2CCO3)ccn1	HEK cytotox inconclusive, NIH3T3 tox inconclusive
Cc1cccc(S(=O)(=O)N2CCc3c(C(=O)NCCCN4CCCCC4)cccc32)c1	HEK cytotox inconclusive, NIH3T3 tox inconclusive
O=C1NC(=NC2CCCCC2)C2(CCCN(CC3CC3)C2)N1c1cccnc1 (stereo not given)	NIH3T3 tox inconclusive (no result: Luciferase inh, NPR1 antag)
O=C(NCCn1cccc1-c1nc(-c2ccc3c(c2)OCO3)no1)C1(c2ccccc2)CC1	Luciferase inh 20µM, HEK cytotox 44.7µM, NIH3T3 tox inconclusive
COc1ccccc1CCNC(=O)C1CC(c2ccc(F)c(C)c2)CN(C(=O)C2CC2)C1 (stereo not given)	HEK cytotox 35µM, NIH3T3 tox 40µM

Screens: PubChem BioAssay, National Center for Advancing Translational Sciences (NCATS)
